TDP-43 tox inh – inhibitors of TDP-43 toxicity in yeast; yeast TDP-43 toxicity rescue, BacTiter-Glo growth, 24 h; Potency, µM (series often up to 46.1 µM), actives largely listed as activators; 45,000 tested, 0.45% active; AID 1347073; active = well fitted activation curve with a large enough effect; note: 0% is about no effect; nearly all actives have a fitted effect of over 55% in size
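TDP-43-expressing yeast, pregrown in raffinose, seeded at OD600 0.02 in galactose medium with compound for 24 hr at 30 deg C. Growth read by BacTiter-Glo luminescence, so rescue of toxicity appears as activation.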
* marks the source's active call; other numbers are inactive results; i = inactive. Only a selection was taken, and hits are over-represented in it overall. Potency is the fitted concentration of half-maximal effect.

SMILES	TDP-43 tox inh
NC(=O)c1nc(-c2ccc(F)c(F)c2)nc2c1[nH]c(=O)n2-c1cccc(Cl)c1	i
O=C(Nc1cccc(-c2nc3ccccc3[nH]2)c1)c1c(F)cccc1F	i
CC(=O)N1CCN(C(=O)C2CCN(S(=O)(=O)c3ccccc3C(F)(F)F)CC2)CC1	i
Cc1c(Cl)cccc1NC(=O)Cn1nnc(-c2nc(-c3ccccc3)no2)c1N	i
Cc1cccc(C)c1OCc1nc2c3cnn(-c4ccccc4F)c3ncn2n1	i
O=C(O)c1nn(CCOc2ccc(Cl)cc2Cl)c(=O)c2ccccc12	i
Cc1nc(N2CCCCC2)c2c(C)c(C(=O)Nc3ccccc3C(F)(F)F)sc2n1	17.8µM*
COC(=O)COc1cccc(NC(=O)c2cccc(C)c2)c1	i
Cc1ccc(C)n1-c1nnc(N2CCCC(C(=O)Nc3ccccc3Br)C2)s1 (stereo unspecified)	i
COc1ccc2c(c1)[nH]c1c(=O)n(CCN3CCOCC3)cnc12	i
O=C(CSCc1ccc(Cl)cc1)Nc1ccccc1O	i
CC1CC1C(=O)Nc1nc(-c2cccs2)c(-c2cccs2)s1 (stereo unspecified)	11.2µM*
O=C(O)Cc1sc(Nc2ccc(Cl)cc2)nc1-c1cccs1	i
CC(C)(C)c1ccc(-c2nc(NC(=O)CSc3ncnc4sc5c(c34)CCCC5)ns2)cc1	i
CC1(c2ccccc2)CC(C)(C)N(C(=O)c2cccc(Cl)c2)c2ccccc21 (stereo unspecified)	i
C=CCn1c(-c2ccccc2OC)n[nH]c1=S	i
CCCc1cc(NCc2ccccn2)n2nc(C)c(-c3ccccc3)c2n1	i
Cc1cccc(OCCC(=O)Nc2ccc(F)c(Cl)c2)c1	12.6µM*
COc1ccc(-c2nc(CNS(=O)(=O)c3ccc(F)cc3)cs2)cc1	i
O=C(CCCCCn1c(=O)c2sccc2n(Cc2ccccc2Cl)c1=O)NCc1ccc2c(c1)OCO2	i
COc1cccc(C(O)c2nc(-c3ccncc3)cs2)c1 (stereo unspecified)	i
COc1ccc(-c2nc(CNS(=O)(=O)c3ccc(C)cc3)cs2)cc1	i
CCC(=O)OCc1cc(=O)oc2ccc3ccccc3c12	i
Cc1cc(C)c(S(=O)(=O)NCc2csc(-c3ccccc3)n2)c(C)c1	22.4µM*
O=S(=O)(NCc1csc(-c2ccccc2)n1)c1cccc(F)c1	i
COc1nc(Nc2ccc([N+](=O)[O-])cc2)nc(NC2CCCCC2)n1	15.8µM*
CCCOc1cccc(C(=O)N(Cc2sccc2C)C2CCS(=O)(=O)C2)c1 (stereo unspecified)	i
CCCCn1nc(NC(=O)c2cccc(Cl)c2)c2cc3cccc(C)c3nc21	i
O=C(c1cccs1)c1cn(CCOc2ccc(F)cc2)c2ccccc12	i

Assay outcomes as filed in PubChem.
